Reference: PubChem BioAssay (EPA / NIEHS)
Records with an inconclusive call do not appear. Activity calls are given as the source filed them. Rule for the calls: active = hit-call score of the fitted dose curve at least 0.9, where 1 is the maximum; inconclusive = response in the unintended direction; inactive = score below 0.9.

Test: ACEA_ER_AUC_viability: ACEA Biosciences xCELLigence Real-Time Cell Analysis on Estrogen Receptor Agonism for Viability (AID 2283782);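 note: hit means loss of impedance signal meaning reduced cell growth or viability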
How it was run: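 Continuous-exposure impedance cell analysis uses T-47D cells in charcoal-stripped serum, eight 1:4 dilutions topping at 100 uM final, biological duplicate. Area under the growth curve at 80 h is fitted against DMSO baseline.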
In the case of CCCc1ccccc1O, the AC50 is reported as 64.2 µM (active). With Cc1ccc(C=O)s1 the AC50 was 50 µM (active). With CC(C)C[C@H]1C(=O)N2CCC[C@H]2[C@]2(O)O[C@](NC(=O)[C@@H]3C=C4c5cccc6[nH]c(Br)c(c56)C[C@H]4N(C)C3)(C(C)C)C(=O)N12 the AC50 was 4.31 µM (active). For CCCCC(CC)COCCC#N (centres undefined), the outcome was “inactive”. With CNC[C@H](O)c1cccc(O)c1 the AC50 was 50 µM (active). For CCCCCC=CCC(=O)OC, the outcome was “inactive”. In the case of CC1(C)C(=O)N(Br)C(=O)N1Cl, the outcome is reported as “inactive”. In the case of Cc1ccc2ccccc2n1, the outcome is reported as “inactive”. In the case of OC1C(O)C(O)C(O)C(O)C1O (centres undefined), the outcome is reported as “inactive”. In the case of N#Cc1ccccc1, the outcome is reported as “inactive”. With CCCCc1ccc(N)cc1 the outcome was “inactive”. In the case of CCCCOCCOCCOCCOCCO, the outcome is reported as “inactive”. In the case of CC1(C)[C@H]2CC[C@]1(C)[C@H](O)C2, the outcome is reported as “inactive”. In the case of CC(C)C(C)(C)C(C)(C)C(C)(C)S, the outcome is reported as “inactive”. For C=CCOC(=O)CCC1CCCCC1, the AC50 was 75.5 µM (active). In the case of CC1=CCC(O)(C(C)C)CC1 (centres undefined), the outcome is reported as “inactive”. In the case of CC(C)CCCCCCCOC(=O)c1ccc(C(=O)OCCCCCCCC(C)C)c(C(=O)OCCCCCCCC(C)C)c1, the outcome is reported as “inactive”. In the case of CCn1c2ccccc2c2cc(N)ccc21, the outcome is reported as “inactive”. For CC(=O)Nc1ccccc1O, the outcome was “inactive”. With CC(=O)OCCOC(C)=O the outcome was “inactive”. With C=C(C)C(=O)O the outcome was “inactive”. With C=COCCOCCOCCOC=C the outcome was “inactive”. With OCc1cccnc1 the outcome was “inactive”. With CC(C#N)(CCC(=O)O)N=NC(C)(C#N)CCC(=O)O (centres undefined) the outcome was “inactive”. In the case of Clc1ccc(Cl)c(Cl)c1Cl, the outcome is reported as “inactive”. With CCCC(C)C=O (centres undefined) the AC50 was 20.8 µM (active). For c1ccc2sc(SN(C3CCCCC3)C3CCCCC3)nc2c1, the AC50 was 81.8 µM (active). In the case of Cc1cccc(C)c1C, the AC50 is reported as 26.4 µM (active). With C=CC(=O)NCOCC(C)C the outcome was “inactive”. For CC(C)=CCCC(C)CC=O (centres undefined), the outcome was “inactive”. In the case of O=C[C@H](O)[C@H](O)[C@H](O)CO, the AC50 is reported as 23.6 µM (active). With O=C(O)c1cccc([N+](=O)[O-])c1 the outcome was “inactive”. For CC(C)C1CCC(O)CC1 (centres undefined), the outcome was “inactive”. In the case of O=C(O)CCCCCCCC(=O)O, the outcome is reported as “inactive”.
